From PubChem BioAssay (NCATS)
Inconclusive results are not listed. The source made the active and inactive calls. Unless noted, calls come from the whole dose curve; as a rule, active = well fitted curve in either direction with a large enough effect (not every such curve was filed as active); inconclusive = small, poorly fitted or top-dose-only effect, or another doubt; inactive = flat fitted curve, though single readings scatter.

Assays:
[1] = AP1 Signaling Pathway (AID 357);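 note: ME-180 reporter cells stimulated with EGF at its EC50 level; % is set by controls: 0 for no effect and ±100 for the full control effect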
How it was run: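 A ratiometric CCF4 readout (405 nm excitation; 460 and 530 nm emission) quantified AP-1-driven beta-lactamase in ME-180 cells after 5 h with compound and EC50 EGF; AC50 values were derived for activators and inhibitors.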

[2] = Stat Signaling Pathway (AID 446);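 note: ME-180 cervical cancer cells given 40 pM IL-6 alongside compound; SIE-controlled beta-lactamase reporter measured as 460/530 nm FRET emission ratio; % is set by controls: 0 for no effect and ±100 for the full control effect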
How it was run: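 FRET read-out (405 nm excitation, 460/530 nm emission) of a beta-lactamase reporter under a STAT-inducible element in ME-180 cervical carcinoma cells. Cells with compound receive 40 pM IL-6 for 5 h. Values are normalised to AC90 stimulation and AC90 JAK-inhibitor controls.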

[3] = molecular target: Glucocorticoid receptor (Homo sapiens) (UniProt P04150); test: GR-GFP Redistribution (AID 450;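 active = compounds whose dose series gives a full or clear partial fitted curve of increased nuclear translocation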; note: potency is the fitted concentration of half-maximal effect); details: U2OS GR-GFP nuclear translocation, laser cytometry, 2 h
Chain of Glucocorticoid receptor (Homo sapiens) (P04150 whole entry, looked up, the tested form may be a part): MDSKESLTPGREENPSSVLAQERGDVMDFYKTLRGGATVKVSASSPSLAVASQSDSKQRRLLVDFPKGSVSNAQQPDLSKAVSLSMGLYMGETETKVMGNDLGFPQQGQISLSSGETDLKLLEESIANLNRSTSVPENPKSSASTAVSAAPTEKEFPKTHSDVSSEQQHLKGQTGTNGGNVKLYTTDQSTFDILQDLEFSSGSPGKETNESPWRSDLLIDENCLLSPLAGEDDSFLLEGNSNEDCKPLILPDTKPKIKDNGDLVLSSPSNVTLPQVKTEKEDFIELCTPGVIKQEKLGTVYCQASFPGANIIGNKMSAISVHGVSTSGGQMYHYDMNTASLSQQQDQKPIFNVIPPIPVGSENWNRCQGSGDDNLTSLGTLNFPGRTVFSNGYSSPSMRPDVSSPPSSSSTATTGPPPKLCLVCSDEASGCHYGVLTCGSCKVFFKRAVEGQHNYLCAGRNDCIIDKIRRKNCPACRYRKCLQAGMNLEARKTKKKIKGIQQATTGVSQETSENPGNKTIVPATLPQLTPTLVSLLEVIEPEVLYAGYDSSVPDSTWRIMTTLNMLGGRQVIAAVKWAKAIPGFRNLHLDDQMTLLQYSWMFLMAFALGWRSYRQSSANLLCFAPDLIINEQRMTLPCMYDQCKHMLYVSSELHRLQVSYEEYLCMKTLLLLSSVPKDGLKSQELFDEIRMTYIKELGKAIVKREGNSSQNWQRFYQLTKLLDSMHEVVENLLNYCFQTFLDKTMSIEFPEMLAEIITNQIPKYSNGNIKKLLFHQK

[4] = molecular target: Glucocorticoid receptor (Homo sapiens) (UniProt P04150); test: GR-EFC Redistribution (AID 451; calls by dose curve; note: potency is the fitted concentration of half-maximal effect); details: CHO-K1 GR-EFC translocation, beta-gal luminescence, 2 h
How it was run: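 CHO-K1 cells expressing nuclear EA and GR-ED fragments of b-gal; compounds titrated up to 46 uM final, 2 h at 37 C. GR nuclear translocation read as complemented b-gal luminescence after 1 h RT detection.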

[5] = molecular target: Mitogen-activated protein kinase 10 (Mus musculus) (UniProt Q61831); test: JNK3 AlphaScreen Assay (AID 530);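 note: kinase came from lysate of stimulated human HepG2 cells; signal reports phosphorylation of biotinylated GST-cJun 1-79 at Ser73 with 10 µM ATP; % is set by controls: 0 for no effect and ±100 for the full control effect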
How it was run: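 HepG2 lysate (IL-1b/TNFa pre-activated) + biotin-GST-cJun 1-79 + anti-pSer73 cJun; cpd titration, 15 min RT; ATP 10 uM start; Tris pH 7.6, MgCl2, DTT, vanadate; beads in EDTA buffer; AlphaScreen.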

[6] = qHTS Assay for Lipid Storage Modulators (AID 1519; calls by dose curve); details: Drosophila S3 cells, BODIPY lipid droplet/cell ratio, laser cytometry, cells loaded with oleic acid
How it was run: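 Cells seeded at 5,000 per well were treated with compounds over a concentration series and loaded with oleic acid (400 uM, as added). Lipid droplet fluorescence (488 nm excitation, 500-530 nm channel) was read by laser-scanning cytometry and normalized to 20 uM Triacsin C.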

[7] = molecular target: Ubiquitin carboxyl-terminal hydrolase 1 (Homo sapiens) (UniProt O94782); test: Inhibitors of USP1/UAF1: Pilot qHTS (AID 504865; active = well fitted curve in the direction sought with a large enough effect; an effect the other way counts as inactive or inconclusive;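 note: rhodamine fluorescence freed from ubiquitin-rhodamine substrate followed over time; top concentration of the series differs between compounds; % is set by controls: 0 for no effect and ±100 for the full control effect; nearly all actives have a fitted effect of over 35% in size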)
Chain of Ubiquitin carboxyl-terminal hydrolase 1 (Homo sapiens) (O94782 whole entry, looked up): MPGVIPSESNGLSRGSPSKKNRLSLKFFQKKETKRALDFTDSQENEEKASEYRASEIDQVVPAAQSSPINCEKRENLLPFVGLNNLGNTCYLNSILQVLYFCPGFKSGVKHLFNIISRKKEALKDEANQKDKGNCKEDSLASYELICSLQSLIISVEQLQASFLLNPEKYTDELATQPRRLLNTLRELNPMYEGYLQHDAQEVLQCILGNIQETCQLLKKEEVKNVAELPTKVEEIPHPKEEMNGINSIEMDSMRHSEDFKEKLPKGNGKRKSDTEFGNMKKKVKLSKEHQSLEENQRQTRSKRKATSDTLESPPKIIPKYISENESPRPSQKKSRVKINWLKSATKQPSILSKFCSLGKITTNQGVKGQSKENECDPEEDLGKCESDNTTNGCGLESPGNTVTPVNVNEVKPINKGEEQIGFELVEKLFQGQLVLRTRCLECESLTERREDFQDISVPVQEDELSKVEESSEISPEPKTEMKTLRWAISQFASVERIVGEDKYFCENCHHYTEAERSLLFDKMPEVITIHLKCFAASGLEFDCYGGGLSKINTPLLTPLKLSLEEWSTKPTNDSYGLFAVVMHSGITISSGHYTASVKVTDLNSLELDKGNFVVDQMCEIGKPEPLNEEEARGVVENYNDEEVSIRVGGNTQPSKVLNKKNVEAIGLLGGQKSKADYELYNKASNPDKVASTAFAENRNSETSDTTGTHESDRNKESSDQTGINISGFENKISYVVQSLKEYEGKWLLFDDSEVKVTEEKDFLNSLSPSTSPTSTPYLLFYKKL
How it was run: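 Deubiquitinase activity followed as kinetic rhodamine fluorescence release from 150 nM Ub-Rho. 1 nM USP1/UAF1 with compound, after 15 min room-temperature preincubation, in HEPES pH 7.8 buffer containing TCEP, EDTA, BSA and Tween-20.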

[8] = molecular target: Luciferin 4-monooxygenase (Photinus pyralis) (UniProt P08659); test: Biochemical firefly luciferase enzyme assay for NPC (AID 624030; active = well fitted curve in the direction sought with a large enough effect; an effect the other way counts as inactive or inconclusive;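 note: purified P. pyralis luciferase at 10 nM with luciferin and ATP substrate; 0% = DMSO and -100% = full luciferase inhibition by PTC124 control; nearly all actives have a fitted effect of over 70% in size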)
Chain of Luciferin 4-monooxygenase (Photinus pyralis) (P08659 whole entry, looked up): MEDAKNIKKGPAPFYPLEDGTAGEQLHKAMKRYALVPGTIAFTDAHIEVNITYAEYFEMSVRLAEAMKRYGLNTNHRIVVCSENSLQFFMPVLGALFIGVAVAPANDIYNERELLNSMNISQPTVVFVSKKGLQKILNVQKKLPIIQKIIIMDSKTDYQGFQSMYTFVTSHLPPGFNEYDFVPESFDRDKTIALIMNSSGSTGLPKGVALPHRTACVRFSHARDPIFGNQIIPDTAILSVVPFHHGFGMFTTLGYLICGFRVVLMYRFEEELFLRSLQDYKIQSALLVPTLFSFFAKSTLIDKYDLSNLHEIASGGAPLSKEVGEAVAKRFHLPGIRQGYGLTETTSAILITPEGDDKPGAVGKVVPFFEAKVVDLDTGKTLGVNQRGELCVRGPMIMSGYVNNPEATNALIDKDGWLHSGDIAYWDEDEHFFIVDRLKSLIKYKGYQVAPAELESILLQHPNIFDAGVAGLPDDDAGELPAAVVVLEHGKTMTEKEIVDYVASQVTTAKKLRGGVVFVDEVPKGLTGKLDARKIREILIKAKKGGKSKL
How it was run: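 Purified P. pyralis luciferase at 10 nM in 50 mM Tris Acetate (final), luminescence read within 5 minutes of enzyme addition to compounds. Activity normalised to PTC124 versus DMSO; concentration-response curves classed by r2, magnitude and activity.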

[9] = molecular target: 3',5'-cyclic-AMP phosphodiesterase 4B (Homo sapiens) (UniProt Q07343); test: qHTS Assay for Inhibitors of PDE-IV (AID 607; active = well fitted activation curve with a large enough effect in the main read-out, with a control signal flat, not every such curve was filed as active; note: % of control where 0% means no effect)
Chain of 3',5'-cyclic-AMP phosphodiesterase 4B (Homo sapiens) (Q07343 whole entry, looked up): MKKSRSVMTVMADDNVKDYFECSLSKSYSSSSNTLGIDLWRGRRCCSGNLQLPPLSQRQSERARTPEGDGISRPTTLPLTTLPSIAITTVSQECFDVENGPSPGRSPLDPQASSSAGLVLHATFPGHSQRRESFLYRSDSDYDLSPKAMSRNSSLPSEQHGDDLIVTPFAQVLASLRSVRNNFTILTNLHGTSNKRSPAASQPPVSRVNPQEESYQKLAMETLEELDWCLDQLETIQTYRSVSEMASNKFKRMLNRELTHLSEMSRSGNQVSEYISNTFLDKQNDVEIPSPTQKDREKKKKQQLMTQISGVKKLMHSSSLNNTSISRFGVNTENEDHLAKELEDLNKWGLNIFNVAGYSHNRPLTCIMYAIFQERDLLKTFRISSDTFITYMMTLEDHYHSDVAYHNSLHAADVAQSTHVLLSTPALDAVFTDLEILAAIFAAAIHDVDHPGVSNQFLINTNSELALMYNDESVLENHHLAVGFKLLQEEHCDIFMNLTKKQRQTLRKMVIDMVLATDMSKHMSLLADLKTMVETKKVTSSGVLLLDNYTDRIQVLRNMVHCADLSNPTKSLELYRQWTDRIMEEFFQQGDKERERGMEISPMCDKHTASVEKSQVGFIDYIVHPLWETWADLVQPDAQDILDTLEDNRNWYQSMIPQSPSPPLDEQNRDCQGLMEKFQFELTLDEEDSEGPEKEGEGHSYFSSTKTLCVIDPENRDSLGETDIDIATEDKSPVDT
How it was run: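 Cell-based read-out of cAMP via a modified cyclic nucleotide-gated channel and membrane potential dye (535/590 nm) in HEK293 cells expressing PDE4 endogenously. Compounds tested up to 22.9 uM final; 100 uM RO 20-1724 reference.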

[10] = molecular target: ATP-dependent 6-phosphofructokinase (Trypanosoma brucei brucei) (UniProt O15648); test: qHTS Assay to Find Inhibitors of T. brucei phosphofructokinase: hit validation (AID 492961; active = well fitted curve in the direction sought with a large enough effect; an effect the other way counts as inactive or inconclusive;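 note: luminescence reports ADP formed as PFK phosphorylates fructose-6-phosphate with ATP; % is set by controls: 0 for no effect and ±100 for the full control effect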)
Chain of ATP-dependent 6-phosphofructokinase (Trypanosoma brucei brucei) (O15648 whole entry, looked up): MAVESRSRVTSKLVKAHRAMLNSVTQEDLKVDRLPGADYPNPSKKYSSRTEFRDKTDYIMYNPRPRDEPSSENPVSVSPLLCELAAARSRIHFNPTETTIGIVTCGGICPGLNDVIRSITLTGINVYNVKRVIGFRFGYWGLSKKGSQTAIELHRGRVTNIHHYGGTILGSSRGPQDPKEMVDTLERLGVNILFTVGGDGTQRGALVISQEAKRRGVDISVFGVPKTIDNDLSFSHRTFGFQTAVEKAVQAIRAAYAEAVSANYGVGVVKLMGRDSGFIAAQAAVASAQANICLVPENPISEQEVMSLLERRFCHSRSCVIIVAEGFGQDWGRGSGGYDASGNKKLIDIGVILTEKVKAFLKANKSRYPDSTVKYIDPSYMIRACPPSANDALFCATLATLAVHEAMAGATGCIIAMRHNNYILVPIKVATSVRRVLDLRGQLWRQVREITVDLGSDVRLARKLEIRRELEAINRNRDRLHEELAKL
How it was run: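 Compounds titrated; %activity normalized to 0x and 1x enzyme controls, curve-fitted. Readout: ADP-Glo luminescence after 45 min room-temperature reaction of 1.25 nM PFK, 0.1 mM ATP, 0.5 mM F6P, pH 8.0.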

[11] = qHTS profiling for inhibitors of Plasmodium falciparum proliferation (AID 504749; active = well fitted curve in the direction sought with a large enough effect; an effect the other way counts as inactive or inconclusive; note: nearly all actives have a fitted effect of over 60% in size; note: potency is the fitted concentration of half-maximal effect;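 for activity, negative = inhibition: 0% = DMSO vehicle and full inhibition = artemisinin control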); details: P. falciparum in erythrocytes, SYBR Green DNA, 72 h, at 28.7 µM (top of the series)
How it was run: (§1)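 SYBR Green fluorescence (ex 485 nm, em 535 nm) reports parasite DNA after 72 h compound exposure of infected red cells at 0.3% parasitemia, 2.5% hematocrit; signal normalized to 0.29 uM artemisinin and vehicle wells.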

[12] = system: C2A; test: as above; details: P. falciparum in erythrocytes, SYBR Green DNA, 72 h; series mostly up to 12.8 µM
How it was run: as §1

[13] = system: CP238; test: as above; details: P. falciparum in erythrocytes, SYBR Green DNA, 72 h; series mostly up to 12.8 µM
How it was run: as §1

[14] = system: CP252; test: as above; details: P. falciparum in erythrocytes, SYBR Green DNA, 72 h; series mostly up to 12.8 µM
How it was run: as §1

[15] = system: DIV14; test: as above; details: P. falciparum in erythrocytes, SYBR Green DNA, 72 h; series mostly up to 12.8 µM
How it was run: as §1

[16] = system: JCK; test: as above; details: P. falciparum in erythrocytes, SYBR Green DNA, 72 h; series mostly up to 12.8 µM
How it was run: as §1

[17] = system: N140; test: as above; details: P. falciparum in erythrocytes, SYBR Green DNA, 72 h; series mostly up to 12.8 µM
How it was run: as §1

[18] = system: SC27B; test: as above; details: P. falciparum in erythrocytes, SYBR Green DNA, 72 h; series mostly up to 12.8 µM
How it was run: as §1

[19] = system: W2; test: as above; details: P. falciparum in erythrocytes, SYBR Green DNA, 72 h; series mostly up to 12.8 µM
How it was run: as §1

[20] = measured here: cell count channel max response
[21] = measured here: lipid channel max response

C#C[C@]1(O)CC[C@@H]2[C@H]3CCC4=Cc5oncc5C[C@]4(C)[C@@H]3CC[C@@]21C
-23.4%: max response [6, 21]
-23.2%: max response [6, 20]
inactive: outcome [1] | outcome [2] | Potency [3] > 20.6 µM | Potency [4] > 20.6 µM | Potency [5] | activity change, negative = inhibition ([6]; at 25.7 µM (top of the series)) -2.17% | Potency [7]

O=C(O)[C@@H](O)[C@@H](O)[C@@H](O[C@H]1O[C@@H](CO)[C@@H](O)[C@@H](O)[C@@H]1O)[C@@H](O)CO
12.1%: max response [6, 20]
inactive: outcome [1] | outcome [2] | Potency [4] > 20.6 µM | activity change, negative = inhibition ([6]; at 25.7 µM (top of the series)) -0.529% | Potency [7] | Potency [8]
10.3%: max response [6, 21]

COc1cc2cc3c4cc(OC)c(OC)cc4cc[n+]3c(C)c2cc1OC
inactive: outcome [1] | outcome [2] | Potency [3] > 20.6 µM | Potency [4] > 20.6 µM | outcome [9] | activity change, negative = inhibition ([6]; at 25.7 µM (top of the series)) 0.187% | Potency [7]
-9.88%: max response [6, 21]
-9.25%: max response [6, 20]

CN(C)CCOC(=O)[C@@H](c1ccccc1)C1(O)CCCC1
1.92%: max response [6, 21]
active: Potency [19] 8.49 µM
inactive: outcome [1] | outcome [2] | Potency [3] > 20.6 µM | Potency [4] > 20.6 µM | Potency [5] | outcome [9] | activity change, negative = inhibition ([6]; at 25.7 µM (top of the series)) -1.19% | outcome [10] | Potency [7] | Potency [8] | activity, negative = inhibition ([11]; parasite line A) 22.6% | activity, negative = inhibition ([11]; parasite line B) 8.77% | Potency [12] | Potency [13] | Potency [14] | Potency [15] | Potency [16] | Potency [17] | Potency [18]
2.88%: max response [6, 20]

COC(=O)Nc1nc2ccc(SC(C)C)cc2[nH]1
inactive: outcome [1] | outcome [2] | Potency [3] > 20.6 µM | Potency [4] > 20.6 µM | Potency [5] | activity change, negative = inhibition ([6]; at 25.7 µM (top of the series)) -1.67% | Potency [7]
-4.22%: max response [6, 21]
-2.31%: max response [6, 20]

CS(=O)(=O)Nc1cccc(-c2nc(Nc3ccc(F)cc3)c3ccccc3n2)c1
-26.1%: max response [6, 21]
inactive: outcome [1] | Potency [3] > 46 µM | Potency [4] > 46 µM | Potency [5] | outcome [9] | activity change, negative = inhibition ([6]; at 57.5 µM (top of the series)) 3.03%
-21%: max response [6, 20]

CS(=O)(=O)Nc1cccc(-c2nc(Nc3ccccc3)c3ccccc3n2)c1
2.43%: max response [6, 21]
-5.28%: max response [6, 20]
inactive: outcome [1] | Potency [3] > 46 µM | Potency [4] > 46 µM | Potency [5] | activity change, negative = inhibition ([6]; at 57.5 µM (top of the series)) 7.97%

COc1ccc(CNc2ncncc2-c2ccccc2CN(C)C)c(OC)c1
19.6%: max response [6, 21]
9.69%: max response [6, 20]
inactive: outcome [1] | outcome [2] | Potency [3] > 46 µM | Potency [4] > 46 µM | Potency [5] | outcome [9] | activity change, negative = inhibition ([6]; at 57.5 µM (top of the series)) 6.9% | Potency [7]
